Shown are actives, neighbours in structure and some others; about 11% of the full set was active somewhere.
FLuc inh-1 – blocks purified firefly luciferase enzyme activity | P08659 | 2.5% of 76,000 active | Potency, µM (series often up to 115 µM), usual class: inhibitors | purified P. pyralis luciferase, luminescence, biochemical; further: nearly all actives have a fitted effect of over 65% in size
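Purified 10nM P. pyralis luciferase with 10uM D-luciferin and 10uM ATP in 50mM Tris acetate pH 7.5, 10mM Mg acetate, 0.01% Tween-20, 0.05% BSA. qHTS titration; luminescence read by CCD imager.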
NIH3T3 tox – cytotoxic compounds in NIH 3T3 cells; NIH 3T3 viability, CellTiter-Glo ATP luminescence, 48-72 h; 4.3% of 94,000 active; Potency, µM (doses to about 96.7 µM), actives largely listed as inhibitors; further: nearly all actives have a fitted effect of over 55% in size
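Cytotoxicity is measured as loss of cellular ATP: NIH 3T3 cells (400/well) are exposed to compound for 48 or 72 hr at 37 °C, then CellTiter-Glo luminescence is imaged after 10 min at room temperature.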
NPR1 antag – antagonists of human natriuretic peptide receptor Npr1 | 1.6% of 76,000 active | HEK293 hNpr1 GloSensor cGMP, ANP-stimulated luminescence | P16066 | Potency, µM (top dose mostly 46.3 µM), usual class: inhibitors; calls by dose curve; further: nearly all actives have a fitted effect of over 60% in size
Target sequence (P16066 whole entry, looked up): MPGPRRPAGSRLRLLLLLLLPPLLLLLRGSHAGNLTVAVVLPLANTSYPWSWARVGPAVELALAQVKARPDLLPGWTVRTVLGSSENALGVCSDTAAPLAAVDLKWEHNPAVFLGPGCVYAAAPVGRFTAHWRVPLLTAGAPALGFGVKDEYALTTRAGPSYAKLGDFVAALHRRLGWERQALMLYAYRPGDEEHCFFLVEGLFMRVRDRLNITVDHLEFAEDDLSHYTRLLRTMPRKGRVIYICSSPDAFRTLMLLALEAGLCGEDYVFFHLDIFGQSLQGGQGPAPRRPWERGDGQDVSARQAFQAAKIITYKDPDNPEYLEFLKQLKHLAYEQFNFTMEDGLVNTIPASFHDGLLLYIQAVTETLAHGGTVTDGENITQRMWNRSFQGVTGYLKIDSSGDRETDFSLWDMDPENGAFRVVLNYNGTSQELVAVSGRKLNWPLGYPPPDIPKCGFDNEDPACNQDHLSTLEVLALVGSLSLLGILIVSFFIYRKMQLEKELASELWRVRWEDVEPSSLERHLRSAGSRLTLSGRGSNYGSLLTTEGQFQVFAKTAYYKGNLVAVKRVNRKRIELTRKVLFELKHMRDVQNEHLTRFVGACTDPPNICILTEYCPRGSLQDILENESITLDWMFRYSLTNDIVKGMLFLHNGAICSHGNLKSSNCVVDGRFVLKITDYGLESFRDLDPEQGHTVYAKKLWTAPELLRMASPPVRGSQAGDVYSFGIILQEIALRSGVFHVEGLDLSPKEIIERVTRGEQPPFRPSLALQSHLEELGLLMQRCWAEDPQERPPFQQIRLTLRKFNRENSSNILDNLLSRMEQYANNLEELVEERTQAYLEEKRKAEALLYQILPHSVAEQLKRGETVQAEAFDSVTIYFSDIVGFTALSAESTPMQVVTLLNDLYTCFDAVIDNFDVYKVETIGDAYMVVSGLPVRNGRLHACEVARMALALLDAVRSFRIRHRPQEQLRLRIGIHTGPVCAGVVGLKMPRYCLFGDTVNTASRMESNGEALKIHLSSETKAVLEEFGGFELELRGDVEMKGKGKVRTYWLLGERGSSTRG
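Compound pre-incubated 30 min at room temperature on GloSensor-loaded HEK293 cells stably carrying hNpr1 and the pGS-40F cGMP biosensor. Stimulation uses hNppA at 0.1 nM final; luminescence is taken at baseline and 20 min post-agonist.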
HEK293 tox – cytotoxic compounds in HEK 293 cells; HEK 293 viability, ATP luminescence (CellTiter-Glo), 48-72 h; Potency, µM (top dose mostly 115 µM), hits mostly inhibitors; 6.6% of 94,000 active; further: nearly all actives have a fitted effect of over 60% in size
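250 HEK 293 cells/well; compound by pintool; incubated 48 or 72 hr at 37 degree Celsius; CellTiter-Glo added, 10 min RT, luminescence imaged.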
FLuc SDR no ATP – stabilizes firefly luciferase without ATP | shares compounds with FLuc inh-1 | Purified FLuc-C-HiBiT, Nano-Glo HiBiT luminescence, no ATP | Potency, µM (highest dose often 32.7 µM), hits mostly activators | 7.8% of 1,300 active; further: nearly all actives have a fitted effect of over 55% in size
FLuc SDR ATP – firefly luciferase binding stabilization, ATP added; Potency, µM (titrated, usually from 32.7 µM), usual class: activators; 8.7% of 1,300 active; purified FLuc-C-HiBiT + ATP, HiBiT complementation luminescence; shares compounds with FLuc inh-1;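 further: signal reports ligand binding via conformational change of the enzyme rather than luciferase catalysis; nearly all actives have a fitted effect of over 55% in size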
FLuc inh-2 – inhibitors of firefly luciferase enzymatic activity. shares compounds with FLuc inh-1. purified FLuc-C-HiBiT enzyme, luciferin luminescence. Potency, µM (series often up to 32.7 µM), hits mostly inhibitors. 42% of 1,300 active. AID 1963320; further: nearly all actives have a fitted effect of over 70% in size
Hits are given with their value; – = inactive; ? = inconclusive; · = no result given. Unless noted, the call rests on the fitted dose curve; in most records, active means well fitted curve in the direction sought with a large enough effect; inconclusive means small, poorly fitted or top-dose-only effect, or another doubt; inactive means no such curve, though single readings can be large; an effect the other way counts as inactive or inconclusive.

SMILES	FLuc inh-1	NIH3T3 tox	NPR1 antag	HEK293 tox	FLuc SDR no ATP	FLuc SDR ATP	FLuc inh-2
O=C(c1ccncc1)N1CCC(Oc2ccc(-c3noc(-c4ccccc4)n3)cc2)C1 (centres undefined)	14µM	?	14µM	?	–	–	?
O=C(C1CCCN1C(=O)Nc1ccc(Cl)cc1)N1CCC(N2Cc3ccccc3C2=O)CC1 (centres undefined)	·	?	·	–	·	·	·
COc1ccc(-c2ccc3c(c2)C(=O)N2CC[C@H](NC(=O)c4cccc(F)c4)[C@H]2C(=O)N3)cc1	11µM	?	–	?	–	–	?
COc1ccc(C(=O)N2CCC(c3n[nH]c(=O)n3-c3ccc(C)cc3)CC2)cc1	–	?	–	–	·	·	·
Cc1ccc(-c2cc3c(=O)n(CCNC(=O)c4ccco4)ccn3n2)c(C)c1	8.9µM	?	–	?	–	–	?
COC(=O)c1cc2n(n1)CCCN(C(=O)C1CCCCn3nnnc31)C2 (centres undefined)	–	–	–	–	·	·	·
CCC(C)NC(=O)C1CCN(Cc2ccccc2-c2ccccc2F)CC1 (centres undefined)	·	?	·	–	·	·	·
COc1ccc(CN2CCOc3nc(-c4cc5ccccc5o4)ncc3C2=O)cc1	3.55µM	–	?	?	–	–	8.05µM
CCn1c2c(c(=O)n1Cc1ccccc1)CCN(C(=O)C(C)C)C2	–	?	–	–	·	·	·
O=C(O)[C@@H]1CN(Cc2ccccc2)C[C@@H]1C(=O)N1CCc2ccccc21	–	–	–	–	–	–	–
O=C(CN1CCCCCC1)N1CC(Oc2ccc(-c3noc(-c4ccccc4)n3)cc2)C1	?	?	–	?	·	·	·
CCC(C)NC(=O)Cn1c(C)ccc(NC(=O)Nc2ccc(C)cc2)c1=O (centres undefined)	2µM	?	–	?	3.1µM	?	1.2µM
CC(C)c1cccc(NC(=O)c2cc3n(n2)CC(c2ccc(Cl)cc2)OC3)c1 (centres undefined)	–	–	–	?	·	·	·
COCCN1CCNc2cc(-c3cccc(OC)c3)ncc2C1	·	·	·	·	?	–	20.2µM
CCc1nn2c(-c3ccco3)ccnc2c1-c1ccc(F)cc1	·	·	·	·	–	–	?
O=C(c1ccc(F)c(F)c1)N1CCC(c2n[nH]c(=O)n2-c2ccccc2)CC1	–	?	–	–	·	·	·
Cc1ccc(NC(=O)C2CCN(C(=O)c3ncn4c3COC(c3ccc(F)cc3)C4)CC2)c(F)c1 (centres undefined)	13µM	–	–	–	–	?	?
O=c1c2nc(-c3ccc(Cl)cc3)ccc2ncn1Cc1ccccn1	–	?	–	?	·	·	·
O=C(CNC(=O)c1cccc(-c2ccsc2)c1)NCc1cccs1	·	?	·	–	·	·	·
COC[C@@H]1CN(C(=O)CC(C)C)C[C@H]1c1ccccn1	·	–	·	–	·	·	·
CN1CC2(CCN(Cc3cn[nH]c3-c3ccc(F)cc3)CC2)CC1C(=O)N1CCOCC1 (centres undefined)	–	–	–	–	·	·	·
Fc1ccccc1-c1cnc2n[nH]c(-c3ccc4c(c3)OCO4)c2n1	–	–	–	?	·	·	·
CN(C)Cc1ccc(-c2cc3c(ccn3C)c(C(=O)NCc3cccnc3)n2)cc1	–	?	–	?	·	·	·
Cc1ccc(C(=O)Nc2cccc(C(=O)O)c2)cc1	·	·	·	·	12µM	0.05µM	0.056µM
Cc1cccc(-c2nnc(SCCC(=O)O)o2)c1	·	·	·	·	–	?	5µM
SMILES	FLuc inh-1	NIH3T3 tox	NPR1 antag	HEK293 tox	FLuc SDR no ATP	FLuc SDR ATP	FLuc inh-2
O=C(Nc1ccc(Cl)cc1)Nc1ccc2n(c1=O)C[C@H]1C[C@@H]2CN(C(=O)c2ccc3ccccc3c2)C1	14µM	40µM	–	28µM	–	–	?
CC(C)(C)c1nnc2ccc(C(=O)NCc3cccnc3)cn12	·	–	·	–	·	·	·
O=C1c2cnc(-c3cccc(C(F)(F)F)c3)nc2OCCN1CC1CC1	3.16µM	?	?	?	?	?	9.04µM
COCCNC(=O)C1CN(c2ccnc3ccnn23)C1	·	–	·	–	·	·	·
COc1ccccc1NC(=O)Cn1c(C)ccc(NC(=O)Nc2ccc(C)cc2)c1=O	0.63µM	22µM	?	?	?	?	0.7µM
CCN1c2cc(C(=O)Nc3ccc4c(c3)OCCO4)ccc2C(=O)N2CCCCCC21 (centres undefined)	11µM	?	?	18µM	–	–	?
CC(C)Oc1cccc(-c2cccc(COc3ccc4c(cnn4CC[S+](C)(=O)[O-])c3)c2)c1	6.3µM	?	?	28µM	–	–	?
COc1ccc(C(=O)N[C@H]2CO[C@H]3[C@@H]2OC[C@@H]3n2cc(-c3ccccc3)nn2)cc1	–	?	–	?	·	·	·
COc1ccc(Nc2cc3c(nc2OC)nc(CCc2ccccc2)n3C)cn1	6.31µM	?	–	?	–	–	?
O=C(CCC[C@H]1NC[C@@H]2C[C@H]1CN(Cc1ccccc1)C2)Nc1ccc(F)cc1F	–	–	–	?	·	·	·
COc1cccc(CC(=O)NCCn2ccn3nc(-c4ccc(C)cc4C)cc3c2=O)c1	11µM	?	–	?	?	–	?
O=C(O)c1ccc(-c2noc(-c3ccccc3F)n2)cc1	·	·	·	·	?	0.248µM	0.197µM
COc1cccc(C(=O)Nc2ccc(-c3nc4ccccc4s3)c(O)c2)c1	·	·	·	·	–	–	–
CNC(=O)c1cccc2c1CCN2C(=O)Nc1ccc(C)cc1	0.398µM	?	6.31µM	–	11.1µM	0.442µM	0.351µM
OCCC1CCN(c2ccc(-c3nc(CCCc4ccccc4)no3)cn2)CC1	–	–	–	–	·	·	·
CN(Cc1cccc(C(F)(F)F)c1)Cc1cccs1	·	–	·	–	·	·	·
Cc1ccc(-n2ncc3c(NC4CCCC4)ncnc32)cc1	·	·	·	·	?	?	0.62µM
O=C(O)CCCC(=O)N1Cc2ccccc2CC2(CCCN(Cc3ccccn3)C2)C1 (centres undefined)	·	–	·	–	·	·	·
O=C(NC1CCCN(Cc2ccc(-c3cncnc3)cc2)C1)c1ccncc1 (centres undefined)	·	–	·	?	·	·	·
CCc1noc(-c2nc(-c3ccccc3F)no2)n1	11.2µM	–	–	?	–	–	?
O=C1COc2ccc(-c3cccnc3)nc2CN1Cc1ccc(C(F)(F)F)cc1	–	?	–	?	·	·	·
COCCNC(=O)Cc1ccc(N(Cc2ccc(F)cc2)C(=O)c2ccco2)cc1	–	–	–	–	·	·	·
COc1cccc(C(=O)Nc2ccc3nc(SCC(=O)N4CCOCC4)sc3c2)c1	·	·	·	·	?	–	9.89µM
Cn1ccnc1CN1CCNc2cc(Nc3ccccc3)ncc2C1	4.47µM	?	–	?	–	–	?
Cc1c(-c2ccccc2)[nH]c2c(CNC(=O)C3=NN(C)C(=O)CC3)cc(Cl)cc12	4µM	45µM	–	45µM	–	–	?
Cc1ccc(-c2nnc(C3CN(C(=O)c4sc(C)nc4C)CC34CCOCC4)o2)cc1 (centres undefined)	–	–	–	–	–	–	–

Bioassay records (PubChem BioAssay)
